CCHF vOTU inh-1: blocks the CCHF virus ovarian tumor domain protease. CCHFV vOTU protease, Pep-AMC fluorescence. inhibition, % at 11.5 µM. 370,000 tested, 0.55% active. AID 651958; further: 0% = vehicle wells with enzyme and 100% = no enzyme wells
PrP UTR inh: inhibition of PrP 5' UTR reporter expression; 340,000 tested, 0.35% active; cell-based PrP 5' UTR mRNA reporter, plate reader; inhibition, % (concentration not given with the values); AID 488862; in the data active means inhibition above about 52%; further: 0 = median of the neutral control wells
SARS 3CLpro inh: SARS-CoV 3CLpro protease inhibition; recombinant SARS-CoV 3CLpro, quenched FRET peptide cleavage; 290,000 tested, 0.14% active; inhibition, % at 6 µM; AID 1706; P0C6X7; in the data active means inhibition above about 12%
PrPC TRFRET: cell surface PrPC inhibition, primary TR-FRET screen. P04156. inhibition, % at 13.8 µM. 370,000 tested, 0.43% active. TR-FRET read-out; in the data active means inhibition above about 24%; further: 0% = median of the test wells and 100% = reference compound wells
CCHF vOTU inh-2: confirmation of CCHF virus vOTU protease inhibitors; shares compounds with CCHF vOTU inh-1; Recombinant CCHFV vOTU, Pep-AMC fluorescence; inhibition, % at 11.5 µM; 1,900 tested, 17% active; AID 686976
* = called active by the depositor; . = no result given. An excerpt weighted towards active compounds, which were near 1.3% of everything screened. Unless noted, no stated cut-off is given here; in the data, active means inhibition above about 30%; inactive means the rest.

SMILES	CCHF vOTU inh-1	PrP UTR inh	SARS 3CLpro inh	PrPC TRFRET	CCHF vOTU inh-2
Cc1cc(OCC(=O)Nc2ccccc2F)nc(C(C)C)n1	15	-2	1	-5	.
CSc1ccccc1NC(=O)CN(C)C(=O)COc1cccc2cccnc12	33*	-26	.	-4	-9
Cc1ccc(OCC(=O)N2N=C(C(F)(F)F)CC2(O)C(C)(C)C)cc1C (stereo unspecified)	28	0	1	12	.
Cc1ccc(Cn2ccc(=O)c(OCc3c(Cl)cccc3Cl)c2C)cc1	30*	-14	-2	17	7
Cc1ccc(S(=O)(=O)n2c(C)nc3ccccc32)cc1	-6	-25	-2	-2	.
Cc1ccc2nsnc2c1NC(=S)NC(=O)c1ccco1	59*	-15	-5	-13	-10
O=C(CSCc1ccc(Cl)cc1)Nc1ccc(-c2nnc(-c3ccccc3)o2)cc1	32*	2	-3	5	-16
Cc1cccc(C(=O)N2CCc3cc(-c4csc(NC(=O)CN5CCCC5)n4)ccc32)c1	10	8	-1	-3	.
COc1ccc(Nc2nc3cc(-c4sccc4C)sc3c(=O)n2C)cc1OC	1	.	.	-4	.
CCCCCCCCN1C(=O)[C@H](CC(=O)N2CCCC2)C[C@@]2(C(=O)OCC)CCCC=C12	34*	.	.	-4	20
COc1cccc(NC(=O)C2(C)CCN2Cc2ccc3ccccc3c2)c1 (stereo unspecified)	-3	.	.	6	.
NS(=O)(=O)c1ccc(CCNC(=O)c2ccc(NS(=O)(=O)c3ccc4[nH]c(=O)[nH]c4c3)cc2)cc1	5	-6	.	4	.
COc1cccc(Nc2nc(C(N)C(C)C)cs2)n1 (stereo unspecified)	34*	.	.	-9	-6
CCn1c(COc2cccc(C)c2)nnc1SCC(=O)Nc1cccc(C(=O)O)c1	7	-9	-2	-2	.
CSC1=N/C(=C\c2ccc(C)o2)C(=O)S1	30*	-4	-2	3	-8
C[C@@H]1CCCCO[C@H](CN(C)C(=O)Cc2ccccc2)[C@@H](C)CN([C@H](C)CO)C(=O)c2cc(NC(=O)Nc3ccccc3)ccc2O1	31*	.	.	-3	-12
Oc1ccc(Br)cc1-c1n[nH]c(=S)n1Cc1ccccc1	-9	-10	2	-5	.
O=C1NNC(c2ccccc2)=N/C1=C\c1ccccc1Cl	54*	-11	2	-2	43*
O=C(NC1CCCCCCC1)C1CCCN(S(=O)(=O)c2cnc[nH]2)C1 (stereo unspecified)	0	-19	-4	-7	.
Cc1[nH]n(-c2ccccc2)c(=O)c1C(c1cccc([N+](=O)[O-])c1O)c1c(C)[nH]n(-c2ccccc2)c1=O	33*	-9	-1	-10	-17
CCOc1ccc(N2C(=O)c3cccnc3C2Nc2ccc(F)cc2)cc1 (stereo unspecified)	5	-11	1	1	.
Cc1nnc(N/N=C/c2ccc(O)c([N+](=O)[O-])c2)[nH]c1=O	32*	1	-7	-7	6
NC(CCc1ccccc1)c1csc(NC(=O)NCCc2ccccc2)n1 (stereo unspecified)	-3	.	.	1	.
c1coc(-c2nnc(-c3ccco3)nn2)c1	45*	-20	-2	-2	53*
CCOC(=O)Nc1ccc(NCc2ccc(F)cc2)nc1N	67*	-38	.	-6	-5
SMILES	CCHF vOTU inh-1	PrP UTR inh	SARS 3CLpro inh	PrPC TRFRET	CCHF vOTU inh-2
COc1cccc(C(C(=O)NC2CCCC2)N2CCN(c3cc(C)ccc3C)CC2)c1OC (stereo unspecified)	30*	.	.	2	-5
CN(c1ccc(OCC(=O)NC2CCCC2)cc1)S(=O)(=O)c1cccs1	4	-14	-2	2	.
Cc1ccc(C)c(NC(=O)CN(C)C(=O)c2ccc(S(=O)(=O)N(C)c3ccccc3)cc2)c1	-4	-5	.	-6	.
C=CCN=C1NC(c2cccc(Cl)c2)C(C(=O)OC)=C(C)N1Cc1cccc(C(F)(F)F)c1 (stereo unspecified)	30*	.	.	-12	-5
COc1ccc(/C=C2\C(=O)NC(=O)c3ccccc32)cc1OC	108*	-39	.	-10	103*
Cn1c(-c2ccc3nc(N)sc3c2)nc2cc(N)ccc21	34*	-36	-4	12	-38
CC(C)(C)C(=O)[C@@H]1[C@@H]2C(=O)N(c3ccc4c(c3)OCCO4)C(=O)[C@@H]2C2c3ccccc3C=CN21 (stereo partly specified)	54*	-13	-3	0	-7
CC(=O)c1ccc(NC(=O)c2sc3nc(N4CCOCC4)c4c(c3c2N)CCCC4)cc1	8	-6	-3	5	.
O=c1[nH]ncc(N/N=C\c2cccs2)c1Cl	30*	-3	-1	-21	-8

From PubChem
